Experiment [1] is described as follows: APR_HepG2_P-H2AX_72hr: Apredica 72-hour HepG2 Assay for H2AX Phosphorylation (AID 2282916).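 Note: phospho-histone H2A.x immunostain intensity per cell marking DNA damage.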 The conditions noted are these: imaging, actives raise or lower the signal. In outline: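 Human hepatoma HepG2 cells are dosed across ten concentrations (0.39 to 200 uM, 0.5% v/v DMSO) and incubated 72 hr. Phospho-histone H2A.x is then detected by antibody staining alongside c-Jun and Hoechst, and quantified by automated fluorescence imaging.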

A short description of experiment [2]: APR_HepG2_MitoMembPot_72hr: Apredica 72-hour HepG2 Assay for Mitochondrial Membrane Potential (AID 2282917). The conditions noted are these: imaging, actives raise or lower the signal. In short, it runs like this:
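Membrane potential read by MitoTracker Red CMXRos (250 nM, 30 min, pre-fixation) fluorescence imaging of HepG2 after 72 hr exposure. Ten concentrations, 0.39–200 uM, duplicate wells, 0.5% DMSO; fitted in both directions against DMSO baseline.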

Experiment [3] in a line: APR_HepG2_MitoticArrest_72hr: Apredica 72-hour HepG2 Assay for Mitotic Arrest (AID 2282918). The conditions noted are these: high-content imaging, actives raise or lower the signal. In outline: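 HepG2 cells treated 72 h at 0.39–200 uM, 0.5% DMSO final; formaldehyde-fixed, stained with Hoechst 33342 and phospho-histone H3 antibody, imaged by high-content fluorescence; bidirectional fit versus DMSO.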

A short description of experiment [4]: APR_HepG2_MicrotubuleCSK_72hr: Apredica 72-hour HepG2 Assay for Microtubule CSK Stabilty (AID 2282919). The conditions noted are these: HepG2 microtubule cytoskeleton, high-content imaging, actives raise or lower the signal. In outline: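 High-content imaging of alpha-tubulin staining in fixed HepG2 cells after 72 hr treatment with ten concentrations from 0.39 to 200 uM (0.5% DMSO). Fitting was bidirectional against DMSO; taxol served as positive control.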

The nature of experiment [5]: APR_HepG2_P-H2AX_24hr: Apredica 24-hour HepG2 Assay for H2AX Phosphorylation (AID 2282920). The settings on record: high-content imaging, actives raise or lower the signal. In outline:
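HepG2 cells dosed 24 h at 0.39–200 uM (10 points, duplicate, 0.5% DMSO final). Formaldehyde-fixed and permeabilized, then immunostained for phospho-H2A.x with Hoechst. Fluorescence quantified by high-content imaging, fitted bidirectionally versus DMSO.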

The nature of experiment [6]: APR_HepG2_StressKinase_72hr: Apredica 72-hour HepG2 Assay for Stress Kinase (AID 2282921). The settings on record: HepG2 stress kinase (phospho-c-Jun) imaging, actives raise or lower the signal. In outline:
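After a 72 h compound treatment spanning 0.39 to 200 uM, formaldehyde-fixed cells are labelled for phosphorylated c-Jun and nuclei, imaged by automated fluorescence microscopy, and activity is fitted in both directions relative to DMSO controls.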

Experiment [7] can be described thus: APR_HepG2_StressKinase_24hr: Apredica 24-hour HepG2 Assay for Stress Kinase (AID 2282922). The settings on record: HepG2 stress kinase (phospho-c-Jun) imaging, actives raise or lower the signal. In outline: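 High-content imaging of phospho-c-Jun immunofluorescence in fixed, permeabilized HepG2 cells after 24 h dosing. Ten concentrations, 0.39 to 200 uM, run in duplicate at 0.5% v/v DMSO; gain or loss of signal versus DMSO.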

Experiment [8] is described as follows: APR_HepG2_p53Act_72hr: Apredica 72-hour HepG2 Assay for p53 Activation (AID 2282923).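 Note: average cellular p53 protein immunofluorescence intensity in HepG2 cells.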 The conditions noted are these: high-content imaging, actives raise or lower the signal. In outline: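 Imaging-based endpoint: after 72 hr compound exposure (up to 200 uM, 0.5% DMSO), fixed and permeabilized monolayers were labelled with anti-p53 antibody and imaged; signal change in either direction was fitted relative to DMSO controls.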

Experiment [9] in a line: APR_HepG2_MitoMass_72hr: Apredica 72-hour HepG2 Assay for Mitochondrial Mass (AID 2282924).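 Note: MitoTracker Red CMXRos stain intensity per cell imaged as mitochondrial mass.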 The settings on record: high-content imaging, actives raise or lower the signal. In short, it runs like this: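 Readout is imaged MitoTracker Red (250 nM, 30 min, pre-fixation) signal, fitted bidirectionally against DMSO baseline. Human HepG2 liver cells received compound 0.39–200 uM in duplicate for 72 hr, final DMSO 0.5%.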

Experiment [10] is described as follows: APR_HepG2_NuclearSize_72hr: Apredica 72-hour HepG2 Assay for Nuclear Size (AID 2282925). The conditions noted are these: high-content imaging, actives raise or lower the signal. In outline: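 Nuclear size was read by high-content imaging of Hoechst 33342 stain after formaldehyde fixation. Compounds ran 72 h on HepG2 at 0.39 to 200 uM, with final DMSO 0.5% v/v. Curves fitted both directions relative to DMSO control.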

Experiment [11] can be described thus: ATG_CRE_CIS: Attagene CIS-FACTORIAL HepG2 Assay for human cAMP Responsive Element (CRE) binding protein 3 (AID 2282926). The conditions noted are these: HepG2 CRE cis-reporter, Attagene multiplexed mRNA; actives raise or lower the signal. In short, it runs like this:
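Induced reporter mRNA from a CRE cis element, measured in HepG2 among many multiplexed units at 24 h. Detection used RT-PCR plus capillary electrophoresis of fluorescent fragments; DMSO served as negative control.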

For experiment [12], the target named is CCAAT/enhancer-binding protein beta (Homo sapiens) (UniProt P17676). Description: ATG_C_EBP_CIS: Attagene CIS-FACTORIAL HepG2 Assay for human CCAAT/Enhancer Binding Protein (C/EBP) beta (AID 2282927). The conditions noted are these: HepG2 Attagene cis-factorial transcription factor reporter; actives raise or lower the signal. In short, it runs like this:
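Endogenous transcription factor activity in human liver HepG2 cells is inferred from induction of a CEBPB-linked reporter mRNA. Exposure lasts 24 h; activity is fitted in both directions relative to DMSO.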

Experiment [13] is described as follows: ATG_CMV_CIS: Attagene CIS-FACTORIAL HepG2 Assay for human CMV (Internal Marker) (AID 2282928).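 Note: endpoint acts as a background internal control marker rather than a target.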 The settings on record: HepG2 CMV promoter reporter, transcription factor profiling; actives raise or lower the signal. In short, it runs like this: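 Bidirectional fits against DMSO are applied to reporter mRNA, read by RT-PCR with capillary electrophoresis, from HepG2 cells exposed 24 h. The endpoint serves as an internal CMV background marker within the cis-factorial reporter panel.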

Experiment [14] concerns the target Aryl hydrocarbon receptor (Homo sapiens) (UniProt P35869). Description: ATG_Ahr_CIS: Attagene CIS-FACTORIAL HepG2 Assay for human Aryl Hydrocarbon Receptor (Ahr) (AID 2282930). The settings on record: HepG2 AhR cis-factorial reporter transcription; actives raise or lower the signal. In outline:
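Transient MRTU transfection of HepG2 → 24 h compound exposure → total RNA, oligo(dT) RT → PCR, 6-FAM extension, HpaI cut → CE fluorescence. DMSO = baseline; bidirectional curve fit.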

A short description of experiment [15]: ATG_AP_2_CIS: Attagene CIS-FACTORIAL HepG2 Assay for human Activator Protein 2 (AP-2) (AID 2282932). The settings on record: HepG2 AP-2 cis-reporter, Attagene transcription factor profiling; actives raise or lower the signal. In short, it runs like this:
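Endogenous transcription factor activity is reported through transfected multiplex reporter constructs in HepG2, after 24 h of compound exposure. Transcripts were quantified by RT-PCR and capillary electrophoresis of fluorescent fragments. Bidirectional fit against DMSO.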

Experiment [16] can be described thus: ATG_BRE_CIS: Attagene CIS-FACTORIAL HepG2 Assay for human Bone Morphogenetic Protein (BMP) Response Element (BRE) (AID 2282933). The settings on record: HepG2 BMP response element reporter, Attagene transcription factor profiling; actives raise or lower the signal. In short, it runs like this: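 HepG2 cells transiently transfected with CIS reporter units (endogenous TF activity, BMP response element), dosed 24 h. Reporter mRNA quantified by RT-PCR, fluorescent labelling and capillary electrophoresis; bidirectional fit vs DMSO baseline.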

In experiment [17] the target is Transcription factor E2F1 (Homo sapiens) (UniProt Q01094). Description: ATG_E2F_CIS: Attagene CIS-FACTORIAL HepG2 Assay for human E2F Transcription Factor 1 (AID 2282935). The conditions noted are these: HepG2 Attagene cis-reporter, E2F reporter RNA transcripts; actives raise or lower the signal. In outline:
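Gain or loss of reporter transcript, fitted against DMSO, reflects E2F1-driven transcription. Transiently transfected HepG2 dosed 24 h before RNA isolation. Quantified by fluorescent RT-PCR products separated by capillary electrophoresis.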

Experiment [18] addresses Retinoic acid receptor alpha (Homo sapiens) (UniProt P10276). Description: ATG_DR5_RAR_CIS: Attagene CIS-FACTORIAL HepG2 Assay for human Retinoic Acid Receptor Alpha (RARE), DR5 submotif (AID 2282934).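 For AC50: reporter responds to endogenous RAR alpha beta and gamma in HepG2 not RARA alone.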 The settings on record: HepG2 Attagene cis-factorial RARE DR5 reporter, mRNA; actives raise or lower the signal. In short, it runs like this:
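Transient MRTU transfection of HepG2; 24 h compound treatment; TriZol RNA, oligo(dT) RT, PCR, FAM labelling, capillary electrophoresis. Bidirectional fit vs DMSO. Endogenous TF activity at DR5 RARE.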

Experiment [19] is described as follows: ATG_DR4_LXR_CIS: Attagene CIS-FACTORIAL HepG2 Assay for human Liver X Receptor (LXR), DR4 submotif (AID 2282929). The settings on record: HepG2 Attagene DR4 cis-reporter, mRNA transcription; actives raise or lower the signal. In outline:
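Transiently transfected HepG2 liver cells; cis-regulated reporters; 24 h dosing. RT-PCR plus CE read-out of reporter mRNA. DMSO baseline, bidirectional curve fitting.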

The nature of experiment [20]: ATG_AP_1_CIS: Attagene CIS-FACTORIAL HepG2 Assay for human Activator Protein 1 (AP-1) (AID 2282931). The conditions noted are these: HepG2 Attagene cis-factorial AP-1 reporter mRNA; actives raise or lower the signal. In outline:
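We transfected HepG2 cells transiently with a set of cis-regulated reporter transcription units, dosed them for 24 h, and quantified reporter mRNA via RT-PCR and capillary electrophoresis, scoring gain or loss of signal relative to DMSO.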

This passage reports outcome and AC50 results from PubChem BioAssay (EPA / NIEHS).

The source made the active and inactive calls. Rule for the calls: active = hit-call score of the fitted dose curve at least 0.9, where 1 is the maximum; inactive = score below 0.9.

Sequence of Aryl hydrocarbon receptor (Homo sapiens) (P35869 whole entry, looked up): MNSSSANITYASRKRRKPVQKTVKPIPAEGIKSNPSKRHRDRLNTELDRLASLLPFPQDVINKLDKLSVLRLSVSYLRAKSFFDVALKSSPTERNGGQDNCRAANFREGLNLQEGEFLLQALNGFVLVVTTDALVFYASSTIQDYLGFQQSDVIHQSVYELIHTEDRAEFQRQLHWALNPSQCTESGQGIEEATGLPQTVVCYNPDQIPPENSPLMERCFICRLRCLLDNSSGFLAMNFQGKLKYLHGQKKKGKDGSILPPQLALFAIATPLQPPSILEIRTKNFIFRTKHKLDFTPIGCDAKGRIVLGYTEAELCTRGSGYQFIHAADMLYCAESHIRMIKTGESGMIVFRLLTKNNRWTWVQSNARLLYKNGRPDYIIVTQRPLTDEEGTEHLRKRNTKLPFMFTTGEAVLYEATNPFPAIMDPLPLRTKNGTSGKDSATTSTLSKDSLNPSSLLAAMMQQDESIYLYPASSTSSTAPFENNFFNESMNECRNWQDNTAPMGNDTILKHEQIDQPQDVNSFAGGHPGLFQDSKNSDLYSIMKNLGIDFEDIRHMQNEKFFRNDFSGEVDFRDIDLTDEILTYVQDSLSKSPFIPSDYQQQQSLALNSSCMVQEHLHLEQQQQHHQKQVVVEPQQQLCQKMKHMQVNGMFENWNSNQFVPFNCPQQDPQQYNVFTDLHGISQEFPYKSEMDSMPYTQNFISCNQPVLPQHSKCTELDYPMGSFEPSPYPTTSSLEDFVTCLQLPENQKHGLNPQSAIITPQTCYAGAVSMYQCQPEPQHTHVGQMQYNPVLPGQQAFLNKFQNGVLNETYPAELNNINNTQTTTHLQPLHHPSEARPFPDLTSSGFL
Sequence of Transcription factor E2F1 (Homo sapiens) (Q01094 whole entry, looked up): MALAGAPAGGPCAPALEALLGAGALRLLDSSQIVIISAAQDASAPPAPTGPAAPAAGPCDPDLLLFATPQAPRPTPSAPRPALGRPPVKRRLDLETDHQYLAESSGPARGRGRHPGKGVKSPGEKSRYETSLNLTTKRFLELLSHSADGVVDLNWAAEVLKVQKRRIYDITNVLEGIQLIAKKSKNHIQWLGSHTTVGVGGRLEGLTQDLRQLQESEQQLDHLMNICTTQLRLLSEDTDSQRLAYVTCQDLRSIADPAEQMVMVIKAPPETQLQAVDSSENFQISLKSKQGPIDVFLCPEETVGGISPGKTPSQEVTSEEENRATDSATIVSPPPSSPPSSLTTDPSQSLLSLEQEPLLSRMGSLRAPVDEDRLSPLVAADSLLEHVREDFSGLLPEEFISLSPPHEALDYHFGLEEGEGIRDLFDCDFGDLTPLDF
Sequence of CCAAT/enhancer-binding protein beta (Homo sapiens) (P17676 whole entry, looked up): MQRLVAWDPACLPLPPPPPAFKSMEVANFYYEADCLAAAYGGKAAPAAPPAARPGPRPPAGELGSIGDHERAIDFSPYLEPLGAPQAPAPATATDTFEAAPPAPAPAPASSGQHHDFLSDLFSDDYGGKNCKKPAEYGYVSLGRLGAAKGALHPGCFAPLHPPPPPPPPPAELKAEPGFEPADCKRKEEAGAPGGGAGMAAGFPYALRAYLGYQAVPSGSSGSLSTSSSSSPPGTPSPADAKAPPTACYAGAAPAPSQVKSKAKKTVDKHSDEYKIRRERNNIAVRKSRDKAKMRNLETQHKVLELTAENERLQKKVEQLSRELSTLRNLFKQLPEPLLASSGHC
Sequence of Retinoic acid receptor alpha (Homo sapiens) (P10276 whole entry, looked up): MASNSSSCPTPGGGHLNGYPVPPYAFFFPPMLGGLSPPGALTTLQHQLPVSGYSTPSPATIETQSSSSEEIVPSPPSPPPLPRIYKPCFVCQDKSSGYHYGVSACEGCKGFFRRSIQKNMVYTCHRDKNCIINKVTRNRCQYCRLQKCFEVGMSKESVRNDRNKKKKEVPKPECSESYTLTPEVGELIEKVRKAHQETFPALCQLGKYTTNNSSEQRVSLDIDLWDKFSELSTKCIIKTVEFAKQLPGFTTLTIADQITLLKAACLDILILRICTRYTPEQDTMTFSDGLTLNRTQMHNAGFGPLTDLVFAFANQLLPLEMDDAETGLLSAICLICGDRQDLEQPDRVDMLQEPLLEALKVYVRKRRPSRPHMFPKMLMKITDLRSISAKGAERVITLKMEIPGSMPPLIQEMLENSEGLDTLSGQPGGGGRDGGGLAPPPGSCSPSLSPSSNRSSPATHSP

Consider `CCC(=NOC/C=C/Cl)C1=C(O)CC(C2CCOCC2)CC1=O` (stereo unspecified), for which the compound was called inactive in [1], in experiment [2], in experiment [3], in experiment [4], in experiment [5] and in [6]. Also, the compound was called inactive in experiment [7], in experiment [8], in experiment [9], in experiment [10], in [11] and in experiment [12]. Moreover, the compound was called inactive in [13], in experiment [14], in [15], in experiment [16] and in experiment [17].

For the compound `FC(F)C(F)(F)OCC(Cn1cncn1)c1ccc(Cl)cc1Cl` (stereo unspecified), the AC50 in experiment [1] is 105 µM (active); in experiment [3], 100 µM (active); in experiment [4], 84.6 µM (active); in [8], 116 µM (active); in experiment [11] it was 23.2 µM (active); in experiment [13], 16.2 µM (active). Besides, the AC50 is 33.3 µM (active) in experiment [14], 58.4 µM (active) in experiment [16] and 13 µM (active) in experiment [18]. Also, the call in experiment [2], in experiment [5], in [6], in experiment [7], in experiment [9] and in experiment [10] was inactive. Moreover, the outcome in experiment [12], in experiment [15] and in experiment [17] was inactive.

`CC[C@H](C)[C@H]1O[C@]2(C=C[C@@H]1C)C[C@@H]1C[C@@H](C/C=C(\C)[C@@H](O[C@H]3C[C@H](OC)[C@@H](O[C@H]4C[C@H](OC)[C@@H](NC)[C@H](C)O4)[C@H](C)O3)[C@@H](C)/C=C/C=C3\CO[C@@H]4[C@H](O)C(C)=C[C@@H](C(=O)O1)[C@]34O)O2`: the result in [1], in experiment [3], in experiment [4], in experiment [5], in [6] and in experiment [7] was inactive. Moreover, the result in experiment [8], in [9], in experiment [10], in experiment [11], in experiment [12] and in experiment [13] was inactive. Further, the result in [14], in experiment [15], in [16] and in experiment [17] was inactive. Moreover, in experiment [2], the AC50 was 0.16 µM (active).

For `COP(=O)(OC)OC(Br)C(Cl)(Cl)Br` (stereo unspecified), the result in experiment [1], in [2], in [3], in [4], in experiment [6] and in [9] was inactive. Also, the call in [10], in experiment [11], in [12], in experiment [13], in experiment [19] and in experiment [14] was inactive. Besides, the call in [20], in experiment [15], in experiment [16], in [18] and in [17] was inactive. The values for the AC50 in [5] and in [7] were 33.4 µM (active) and 32.5 µM (active), respectively.
